# Measurements: the supplement of paper PMC4466140
# How the values were obtained:
# Assay in all cases: SPOT peptide array binding signal intensity (averaged, normalized) (arbitrary units (background-subtracted, floor 0; scale differs between SH3 domains)); higher = stronger binding of the SH3 domain to the peptide
# AgAbp1 = target: AgAbp1
# Experimental: (§1)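 GST-tagged SH3 domains from S. cerevisiae (Sc), A. gossypii (Ag), C. albicans (Ca) and S. pombe (Sp) were incubated at 10 ug/ml overnight at 4 C on cellulose SPOT membranes carrying 292 synthetic 15-mer peptides mined from the S. cerevisiae proteome (cysteines replaced by serines). Binding was detected with anti-GST antibody, HRP secondary and chemiluminescence, quantified with Genespotter, and reported as normalized spot intensities averaged over biological replicates.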
# AgBbc1 = target: AgBbc1
# Experimental: as §1
# AgBem1-D1 = target: AgBem1-D1
# Experimental: as §1
# AgBzz1-D1 = target: AgBzz1-D1
# Experimental: as §1
# AgBzz1-D2 = target: AgBzz1-D2
# Experimental: as §1
# AgCyk3 = target: AgCyk3
# Experimental: as §1
# AgFus1 = target: AgFus1
# Experimental: as §1
# AgHof1 = target: AgHof1
# Experimental: as §1
# AgHse1 = target: AgHse1
# Experimental: as §1
# AgLsb1 = target: AgLsb1
# Experimental: as §1
# AgLsb4 = target: AgLsb4
# Experimental: as §1
# AgMyo5 = target: AgMyo5
# Experimental: as §1
# AgNbp2 = target: AgNbp2
# Experimental: as §1
# AgRvs167 = target: AgRvs167
# Experimental: as §1
# AgSho1 = target: AgSho1
# Experimental: as §1
# AgSla1-D1-D2 = target: AgSla1-D1-D2
# Experimental: as §1
# AgSla1-D3 = target: AgSla1-D3
# Experimental: as §1
# CaAbp1-D1 = target: CaAbp1-D1
# Experimental: as §1
# CaAbp1-D2 = target: CaAbp1-D2
# Experimental: as §1
# CaBbc1 = target: CaBbc1
# Experimental: as §1
# CaBem1-D1 = target: CaBem1-D1
# Experimental: as §1
# CaBzz1-D1 = target: CaBzz1-D1
# Experimental: as §1
# CaBzz1-D2 = target: CaBzz1-D2
# Experimental: as §1
# CaCyk3 = target: CaCyk3
# Experimental: as §1
# CaFus1 = target: CaFus1
# Experimental: as §1
# CaHof1 = target: CaHof1
# Experimental: as §1
# CaHse1 = target: CaHse1
# Experimental: as §1
# CaLsb1 = target: CaLsb1
# Experimental: as §1
# CaLsb4 = target: CaLsb4
# Experimental: as §1
# CaMyo5 = target: CaMyo5
# Experimental: as §1
# CaNbp2 = target: CaNbp2
# Experimental: as §1
# CaRvs167 = target: CaRvs167
# Experimental: as §1
# CaRvs167-3 = target: CaRvs167-3
# Experimental: as §1
# CaSho1 = target: CaSho1
# Experimental: as §1
# CaSla1-D1-D2 = target: CaSla1-D1-D2
# Experimental: as §1
# CaSla1-D3 = target: CaSla1-D3
# Experimental: as §1
# ScAbp1 = target: ScAbp1
# Experimental: as §1
# ScBbc1 = target: ScBbc1
# Experimental: as §1
# ScBem1-D1 = target: ScBem1-D1
# Experimental: as §1
# ScBzz1-D1 = target: ScBzz1-D1
# Experimental: as §1
# ScBzz1-D2 = target: ScBzz1-D2
# Experimental: as §1
# ScCyk3 = target: ScCyk3
# Experimental: as §1
# ScFus1 = target: ScFus1
# Experimental: as §1
# ScHof1 = target: ScHof1
# Experimental: as §1
# ScHse1 = target: ScHse1
# Experimental: as §1
# ScLsb1 = target: ScLsb1
# Experimental: as §1
# ScLsb2 = target: ScLsb2
# Experimental: as §1
# ScLsb3 = target: ScLsb3
# Experimental: as §1
# ScLsb4 = target: ScLsb4
# Experimental: as §1
# ScMyo3 = target: ScMyo3
# Experimental: as §1
# ScMyo5 = target: ScMyo5
# Experimental: as §1
# ScNbp2 = target: ScNbp2
# Experimental: as §1
# ScPex13 = target: ScPex13
# Experimental: as §1
# ScRvs167 = target: ScRvs167
# Experimental: as §1
# ScSho1 = target: ScSho1
# Experimental: as §1
# ScSla1-D1-D2 = target: ScSla1-D1-D2
# Experimental: as §1
# ScSla1-D3 = target: ScSla1-D3
# Experimental: as §1
# SpAbp1-D1 = target: SpAbp1-D1
# Experimental: as §1
# SpBbc1 = target: SpBbc1
# Experimental: as §1
# SpBzz1-D1 = target: SpBzz1-D1
# Experimental: as §1
# SpBzz1-D2 = target: SpBzz1-D2
# Experimental: as §1
# SpCyk3 = target: SpCyk3
# Experimental: as §1
# SpHof1 = target: SpHof1
# Experimental: as §1
# SpHof1-2 = target: SpHof1-2
# Experimental: as §1
# SpHof1-3 = target: SpHof1-3
# Experimental: as §1
# SpHse1 = target: SpHse1
# Experimental: as §1
# SpLsb1 = target: SpLsb1
# Experimental: as §1
# SpLsb4 = target: SpLsb4
# Experimental: as §1
# SpMyo1 = target: SpMyo1
# Experimental: as §1
# SpNbp2 = target: SpNbp2
# Experimental: as §1
# SpPex13 = target: SpPex13
# Experimental: as §1
# SpRvs167 = target: SpRvs167
# Experimental: as §1
# SpSla1-D1-D2 = target: SpSla1-D1-D2
# Experimental: as §1
# SpSla1-D3 = target: SpSla1-D3
# Experimental: as §1
binder,measurement,setting,value
RPPRPPPKPLHLRTE,SPOT peptide array binding signal intensity,AgAbp1,1720
same,SPOT peptide array binding signal intensity,AgBbc1,559
same,SPOT peptide array binding signal intensity,AgBem1-D1,113
same,SPOT peptide array binding signal intensity,AgBzz1-D1,270
same,SPOT peptide array binding signal intensity,AgBzz1-D2,69
same,SPOT peptide array binding signal intensity,AgCyk3,≤ 0
same,SPOT peptide array binding signal intensity,AgFus1,5.5
same,SPOT peptide array binding signal intensity,AgHof1,50
same,SPOT peptide array binding signal intensity,AgHse1,178
same,SPOT peptide array binding signal intensity,AgLsb1,27
same,SPOT peptide array binding signal intensity,AgLsb4,52
same,SPOT peptide array binding signal intensity,AgMyo5,8.25
same,SPOT peptide array binding signal intensity,AgNbp2,1310
same,SPOT peptide array binding signal intensity,AgRvs167,12.3
same,SPOT peptide array binding signal intensity,AgSho1,836
same,SPOT peptide array binding signal intensity,AgSla1-D1-D2,28
same,SPOT peptide array binding signal intensity,AgSla1-D3,14
same,SPOT peptide array binding signal intensity,CaAbp1-D1,913
same,SPOT peptide array binding signal intensity,CaAbp1-D2,4480
same,SPOT peptide array binding signal intensity,CaBbc1,626
same,SPOT peptide array binding signal intensity,CaBem1-D1,314
same,SPOT peptide array binding signal intensity,CaBzz1-D1,1940
same,SPOT peptide array binding signal intensity,CaBzz1-D2,405
same,SPOT peptide array binding signal intensity,CaCyk3,29
same,SPOT peptide array binding signal intensity,CaFus1,61.5
same,SPOT peptide array binding signal intensity,CaHof1,1
same,SPOT peptide array binding signal intensity,CaHse1,1310
same,SPOT peptide array binding signal intensity,CaLsb1,0.5
same,SPOT peptide array binding signal intensity,CaLsb4,1080
same,SPOT peptide array binding signal intensity,CaMyo5,2
KIRRSSLMIPNPQQF,SPOT peptide array binding signal intensity,AgAbp1,26.5
same,SPOT peptide array binding signal intensity,AgBbc1,56.5
same,SPOT peptide array binding signal intensity,AgBem1-D1,234
same,SPOT peptide array binding signal intensity,AgBzz1-D1,18.5
same,SPOT peptide array binding signal intensity,AgBzz1-D2,39
same,SPOT peptide array binding signal intensity,AgCyk3,≤ 0
same,SPOT peptide array binding signal intensity,AgFus1,88
same,SPOT peptide array binding signal intensity,AgHof1,56.8
same,SPOT peptide array binding signal intensity,AgHse1,138
same,SPOT peptide array binding signal intensity,AgLsb1,86.5
same,SPOT peptide array binding signal intensity,AgLsb4,14
same,SPOT peptide array binding signal intensity,AgMyo5,2
same,SPOT peptide array binding signal intensity,AgNbp2,15
same,SPOT peptide array binding signal intensity,AgRvs167,1.67
same,SPOT peptide array binding signal intensity,AgSho1,15.5
same,SPOT peptide array binding signal intensity,AgSla1-D1-D2,186
same,SPOT peptide array binding signal intensity,AgSla1-D3,3.5
same,SPOT peptide array binding signal intensity,CaAbp1-D1,316
same,SPOT peptide array binding signal intensity,CaAbp1-D2,153
same,SPOT peptide array binding signal intensity,CaBbc1,214
same,SPOT peptide array binding signal intensity,CaBem1-D1,65.5
same,SPOT peptide array binding signal intensity,CaBzz1-D1,195
same,SPOT peptide array binding signal intensity,CaBzz1-D2,206
same,SPOT peptide array binding signal intensity,CaCyk3,11
same,SPOT peptide array binding signal intensity,CaFus1,383
same,SPOT peptide array binding signal intensity,CaHof1,1
same,SPOT peptide array binding signal intensity,CaHse1,12.5
same,SPOT peptide array binding signal intensity,CaLsb1,4
same,SPOT peptide array binding signal intensity,CaLsb4,72.5
same,SPOT peptide array binding signal intensity,CaMyo5,20.5
same,SPOT peptide array binding signal intensity,CaNbp2,129
same,SPOT peptide array binding signal intensity,CaRvs167,42.3
same,SPOT peptide array binding signal intensity,CaRvs167-3,7.5
same,SPOT peptide array binding signal intensity,CaSho1,84.5
same,SPOT peptide array binding signal intensity,CaSla1-D1-D2,532
same,SPOT peptide array binding signal intensity,CaSla1-D3,352
same,SPOT peptide array binding signal intensity,ScAbp1,42
same,SPOT peptide array binding signal intensity,ScBbc1,22.2
same,SPOT peptide array binding signal intensity,ScBem1-D1,136
same,SPOT peptide array binding signal intensity,ScBzz1-D1,40
same,SPOT peptide array binding signal intensity,ScBzz1-D2,32
same,SPOT peptide array binding signal intensity,ScCyk3,24
same,SPOT peptide array binding signal intensity,ScFus1,68
same,SPOT peptide array binding signal intensity,ScHof1,≤ 0
same,SPOT peptide array binding signal intensity,ScHse1,388
same,SPOT peptide array binding signal intensity,ScLsb1,20.5
same,SPOT peptide array binding signal intensity,ScLsb2,1.5
same,SPOT peptide array binding signal intensity,ScLsb3,15.5
same,SPOT peptide array binding signal intensity,ScLsb4,≤ 0
same,SPOT peptide array binding signal intensity,ScMyo3,5
same,SPOT peptide array binding signal intensity,ScMyo5,7
same,SPOT peptide array binding signal intensity,ScNbp2,126
same,SPOT peptide array binding signal intensity,ScPex13,46
same,SPOT peptide array binding signal intensity,ScRvs167,40.2
same,SPOT peptide array binding signal intensity,ScSho1,304
same,SPOT peptide array binding signal intensity,ScSla1-D1-D2,526
same,SPOT peptide array binding signal intensity,ScSla1-D3,337
same,SPOT peptide array binding signal intensity,SpAbp1-D1,95
same,SPOT peptide array binding signal intensity,SpBbc1,3.5
same,SPOT peptide array binding signal intensity,SpBzz1-D1,311
same,SPOT peptide array binding signal intensity,SpBzz1-D2,≤ 0
same,SPOT peptide array binding signal intensity,SpCyk3,6
same,SPOT peptide array binding signal intensity,SpHof1,94.5
same,SPOT peptide array binding signal intensity,SpHof1-2,24
same,SPOT peptide array binding signal intensity,SpHof1-3,241
same,SPOT peptide array binding signal intensity,SpHse1,184
same,SPOT peptide array binding signal intensity,SpLsb1,5.5
same,SPOT peptide array binding signal intensity,SpLsb4,144
same,SPOT peptide array binding signal intensity,SpMyo1,9.5
same,SPOT peptide array binding signal intensity,SpNbp2,33
same,SPOT peptide array binding signal intensity,SpPex13,162
same,SPOT peptide array binding signal intensity,SpRvs167,17.3
same,SPOT peptide array binding signal intensity,SpSla1-D1-D2,8
same,SPOT peptide array binding signal intensity,SpSla1-D3,68
